Laboratory results: the supplement of paper PMC12067926

The molecules below were run on Community 10 (assay: relative growth (AUC of 72 h growth curve relative to DMSO control, dAUC) (ratio); higher = more growth (less inhibition), active = hit call of the paper). Conditions: 20 µM;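 active = growth AUC significantly below the DMSO wells by Dunnett test; inactive = the rest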.
Experimental: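 Environmental bacterial isolates (Iceland stream sediment and Silwood Park soil) and whole stream-sediment communities were grown in LB from a 1:100 dilution with each pesticide at 20 µM (1% DMSO). A600 was read hourly for 72 h and the area under a spline-fitted growth curve (AUC) was computed. dAUC is the mean AUC of 3 biological replicates divided by the mean AUC of the DMSO controls. Significance was tested by Dunnett's test against the DMSO control.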

| Compound | relative growth |
| --- | --- |
| CCCSP(=O)(OCC)Oc1ccc(Br)cc1Cl (stereo not given) | 0.705 (inactive) |
| CC(C)(C)[C@@H](O)[C@H](Oc1ccc(Cl)cc1)n1cncn1 | 1.07 (inactive) |
| CCOC(=O)CC(SP(=S)(OC)OC)C(=O)OCC (stereo not given) | 0.992 (inactive) |
| CCCC(Cn1cncn1)c1ccc(Cl)cc1Cl (stereo not given) | 0.973 (inactive) |
| O=C(Nc1ccc(F)cc1F)c1cccnc1Oc1cccc(C(F)(F)F)c1 | 0.942 (inactive) |
| CC1(C)[C@H](/C=C(\Cl)C(F)(F)F)[C@@H]1C(=O)OC(C#N)c1cccc(Oc2ccccc2)c1 (stereo not given in full) | 0.816 (inactive) |
| OC(Cn1cncn1)(c1ccc(F)cc1)c1ccccc1F (stereo not given) | 1.09 (inactive) |
| CC1(C)C(C=C(Cl)Cl)C1C(=O)OC(C#N)c1cccc(Oc2ccccc2)c1 (stereo not given) | 1.21 (inactive) |
| O=C(NC(=O)c1c(F)cccc1F)Nc1ccc(Cl)cc1 | 0.795 (inactive) |
| O=C(O)COc1ccc(Cl)cc1Cl | 0.98 (inactive) |
| C#CCN1C(=O)COc2cc(F)c(N3C(=O)C4=C(CCCC4)C3=O)cc21 | 0.871 (inactive) |
| CCCN(CCC)C(=O)SCc1ccccc1 | 0.888 (inactive) |
| COC(=O)Nc1nc2ccccc2[nH]1 | 0.869 (inactive) |
| N#CCNC(=O)c1cnccc1C(F)(F)F | 0.928 (inactive) |
| N#Cc1c(Cl)c(Cl)c(Cl)c(C#N)c1Cl | 0.896 (inactive) |
| CC(C)NC(=O)N1CC(=O)N(c2cc(Cl)cc(Cl)c2)C1=O | 1.01 (inactive) |
| CCCCCCCCCCCCNC(=N)N | 0.505 (active) |
| COP(=S)(OC)Oc1ccc(SC)c(C)c1 | 0.993 (inactive) |
| CN/C(=N\[N+](=O)[O-])NCc1cnc(Cl)s1 | 0.931 (inactive) |
| CN1COCN(Cc2cnc(Cl)s2)/C1=N\[N+](=O)[O-] | 0.777 (inactive) |

| Compound | relative growth |
| --- | --- |
| CC(C)N(C)S(=O)(=O)NC(=O)c1cc(-n2c(=O)cc(C(F)(F)F)n(C)c2=O)c(F)cc1Cl | 0.909 (inactive) |
| CO/C=C(/C(=O)OC)c1ccccc1COc1cccc(C(F)(F)F)n1 | 0.887 (inactive) |
| Cc1nc(N(C)C)nc(OC(=O)N(C)C)c1C | 0.979 (inactive) |
| COP(=S)(OC)Oc1nc(Cl)c(Cl)cc1Cl | 0.856 (inactive) |
| CC1(C)C(C(=O)OC(C#N)c2cccc(Oc3ccccc3)c2)C1(C)C (stereo not given) | 0.908 (inactive) |
| C#CCOc1ccc(CCNC(=O)C(OCC#C)c2ccc(Cl)cc2)cc1OC (stereo not given) | 0.982 (inactive) |
| CCC(CC)Nc1c([N+](=O)[O-])cc(C)c(C)c1[N+](=O)[O-] | 0.687 (inactive) |
| Fc1ccc([C@]2(Cn3cncn3)O[C@H]2c2ccccc2Cl)cc1 (racemic) | 0.962 (inactive) |
| O=C1C2CC=CCC2C(=O)N1SC(Cl)(Cl)Cl (stereo not given) | 0.58 (inactive) |
| CNC(=O)c1cc(C#N)cc(C)c1NC(=O)c1cc(Br)nn1-c1ncccc1Cl | 0.859 (inactive) |
| CO/C=C(/C(=O)OC)c1ccccc1Oc1cc(Oc2ccccc2C#N)ncn1 | 0.868 (inactive) |
| O=[N+]([O-])/N=C1\NCCN1Cc1ccc(Cl)nc1 | 1.23 (inactive) |
| O=C(NC(=O)c1c(F)cccc1F)Nc1ccc(OC(F)(F)C(F)OC(F)(F)F)c(Cl)c1 (stereo not given) | 0.965 (inactive) |
| C[N+]1(C)CCCCC1 | 1.01 (inactive) |
| CC[C@H]1CCC[C@H](O[C@H]2CC[C@H](N(C)C)[C@@H](C)O2)[C@@H](C)C(=O)C2=C[C@@H]3[C@@H](C=C(C)[C@@H]4C[C@@H](O[C@@H]5O[C@@H](C)[C@H](OC)[C@@H](OC)[C@H]5OC)C[C@@H]34)[C@@H]2CC(=O)O1.CC[C@H]1CCC[C@H](O[C@H]2CC[C@H](N(C)C)[C@@H](C)O2)[C@@H](C)C(=O)C2=C[C@H]3[C@@H]4C[C@H](O[C@@H]5O[C@@H](C)[C@H](OC)[C@@H](OC)[C@H]5OC)C[C@H]4C=C[C@H]3C2CC(=O)O1 | 0.772 (inactive) |
| CC1COC(Cn2cncn2)(c2ccc(Oc3ccc(Cl)cc3)cc2Cl)O1 (stereo not given) | 0.896 (inactive) |
| CCN(CC)c1nc(C)cc(OP(=S)(OC)OC)n1 | 0.843 (inactive) |
| CC(Oc1ccc(Oc2nc3ccc(Cl)cc3o2)cc1)C(=O)O (stereo not given) | 1.15 (inactive) |
| CNC(=O)ON=C(C)SC | 1.14 (inactive) |
| N#Cc1nn(-c2c(Cl)cc(C(F)(F)F)cc2Cl)c(N)c1[S+]([O-])C(F)(F)F (stereo not given) | 1.05 (inactive) |
